For some of these results: Results with a measured potency or affinity are listed apart.

The results in this text go back to ChEMBL document CHEMBL3988442, “University of Dundee, Small-Polar-MMV Screening Library” (2021).

Common to all, as to design: scale not given: direction of the effect not stated beside the values
Test [1] has as its target Protein translocase subunit SecA (Escherichia coli (strain K12)) (UniProt P10408). In words: Assay to Identify E. coli SecA ATPase Inhibitors. It counts as functional. The following applies: 30 µM.
Test [2] addresses T1, Ubiquitin-activating enzyme e1, putative (Leishmania donovani (strain BPK282A1)) (UniProt E9BSI1).
T1 sequence (whole entry): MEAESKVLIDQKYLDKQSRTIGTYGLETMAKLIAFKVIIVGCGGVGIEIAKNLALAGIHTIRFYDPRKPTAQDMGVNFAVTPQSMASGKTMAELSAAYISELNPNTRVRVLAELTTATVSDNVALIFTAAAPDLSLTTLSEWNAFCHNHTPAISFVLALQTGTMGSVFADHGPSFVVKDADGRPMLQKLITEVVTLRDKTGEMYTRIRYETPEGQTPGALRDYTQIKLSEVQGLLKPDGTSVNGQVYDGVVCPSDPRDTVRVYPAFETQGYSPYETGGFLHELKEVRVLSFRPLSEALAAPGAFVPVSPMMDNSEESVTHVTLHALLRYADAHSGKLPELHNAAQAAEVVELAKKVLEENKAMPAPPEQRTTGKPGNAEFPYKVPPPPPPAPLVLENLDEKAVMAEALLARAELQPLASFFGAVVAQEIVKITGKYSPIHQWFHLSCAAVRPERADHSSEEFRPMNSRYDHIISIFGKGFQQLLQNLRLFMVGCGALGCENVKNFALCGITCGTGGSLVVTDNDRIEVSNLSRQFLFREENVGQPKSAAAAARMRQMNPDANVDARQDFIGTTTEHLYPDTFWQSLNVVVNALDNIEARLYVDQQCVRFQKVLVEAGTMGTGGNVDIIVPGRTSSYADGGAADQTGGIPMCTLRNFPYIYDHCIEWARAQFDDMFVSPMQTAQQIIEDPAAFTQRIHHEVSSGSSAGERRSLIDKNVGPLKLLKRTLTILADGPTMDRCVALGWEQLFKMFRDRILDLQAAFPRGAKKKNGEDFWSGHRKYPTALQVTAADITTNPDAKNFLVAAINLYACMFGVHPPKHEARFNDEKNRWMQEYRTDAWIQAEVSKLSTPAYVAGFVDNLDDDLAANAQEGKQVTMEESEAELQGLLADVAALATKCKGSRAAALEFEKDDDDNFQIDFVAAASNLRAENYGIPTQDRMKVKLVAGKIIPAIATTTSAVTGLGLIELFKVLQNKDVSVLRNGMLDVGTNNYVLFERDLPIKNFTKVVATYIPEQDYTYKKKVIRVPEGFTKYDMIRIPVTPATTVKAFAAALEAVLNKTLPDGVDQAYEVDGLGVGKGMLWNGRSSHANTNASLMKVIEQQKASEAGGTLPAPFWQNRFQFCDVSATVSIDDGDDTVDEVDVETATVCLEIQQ
The test can be described thus: Leishmania donovani Ubiquitin Activating Enzyme (LdE1). In kind it is functional. To be noted: 30 µM.

Test [3] has as its target AMP-activated protein kinase, AMPK (Homo sapiens) (UniProt P54646+O43741+P54619+Q9UGJ0+Q9Y478+Q13131+Q9UGI9). In words: AMP-dependent Kinase enzyme assay. An in vitro enzyme assay that detects ADP turnover that is directly proportional to AMPK activity. This uses naive AMPK that is activated during the assay with MK-8722. In kind it is functional. The following applies: 30 µM.

In test [4] the target is Sialic acid-binding Ig-like lectin 9 (Homo sapiens) (UniProt Q9Y336). In words: Hs-Siglec9 ALPHAscreen SOP 20170721. The following applies: 10 µM. Background: Alpha assays give light when donor and acceptor beads are brought close together.
The next test deals with Trypanosoma cruzi. The test can be described thus: Trypanosoma cruzi phosphomannomutase and mannose-1-phosphate guanylyltransferase assay. The following applies: 10 µM. It counts as functional.
The target of test [5] is T2, Arginase-2, mitochondrial (Homo sapiens) (UniProt P78540).
T2 sequence (whole entry): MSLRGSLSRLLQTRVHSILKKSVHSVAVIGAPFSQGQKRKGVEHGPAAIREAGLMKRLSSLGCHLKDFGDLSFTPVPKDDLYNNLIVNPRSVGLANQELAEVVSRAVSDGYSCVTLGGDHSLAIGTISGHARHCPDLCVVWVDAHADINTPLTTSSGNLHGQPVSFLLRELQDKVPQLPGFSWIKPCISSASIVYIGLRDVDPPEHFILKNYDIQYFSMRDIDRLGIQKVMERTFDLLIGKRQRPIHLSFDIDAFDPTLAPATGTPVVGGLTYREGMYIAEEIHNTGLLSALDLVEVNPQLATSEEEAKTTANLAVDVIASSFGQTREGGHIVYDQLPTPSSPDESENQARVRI
The test can be described thus: in vitro enzyme assay to detect the production of urea directly proportional to the activity of Arginase II. Note: in the data most compounds retested in dose-response had high values. The following applies: 33.3 µM. It counts as functional.

Test [6] has as its target T3, Proteasome subunit beta (Trypanosoma cruzi) (UniProt O96673).
T3 sequence (whole entry): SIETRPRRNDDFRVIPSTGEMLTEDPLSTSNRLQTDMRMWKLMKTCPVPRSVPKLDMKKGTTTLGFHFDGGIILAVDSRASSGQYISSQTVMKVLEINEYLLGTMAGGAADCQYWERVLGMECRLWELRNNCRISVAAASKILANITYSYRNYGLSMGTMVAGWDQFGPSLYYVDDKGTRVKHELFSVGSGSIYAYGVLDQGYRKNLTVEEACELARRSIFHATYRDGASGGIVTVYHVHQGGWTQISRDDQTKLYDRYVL
The test can be described thus: Trypanosoma cruzi proteasome chymotrypsin-like activity (TcProtChymo) assay. Note: in the data most compounds retested in dose-response had high values. The following applies: 9.37 µM. It counts as functional.

The species entered for a further test is Homo sapiens. In words: To identify inhibition of the IFN signalling (Jak-Stat) pathway via expression of an eGFP reporter gene under the control of an IFN-stimulated response element (ISRE) containing MxA promoter. In kind it is functional. The following applies: 30 µM. (A reporter such as luciferase makes a cellular process visible.)
Test [7] has as its target T4, Tyrosyl-tRNA synthetase, putative (Trypanosoma cruzi (strain CL Brener)) (UniProt Q4DSP6).
T4 sequence (whole entry): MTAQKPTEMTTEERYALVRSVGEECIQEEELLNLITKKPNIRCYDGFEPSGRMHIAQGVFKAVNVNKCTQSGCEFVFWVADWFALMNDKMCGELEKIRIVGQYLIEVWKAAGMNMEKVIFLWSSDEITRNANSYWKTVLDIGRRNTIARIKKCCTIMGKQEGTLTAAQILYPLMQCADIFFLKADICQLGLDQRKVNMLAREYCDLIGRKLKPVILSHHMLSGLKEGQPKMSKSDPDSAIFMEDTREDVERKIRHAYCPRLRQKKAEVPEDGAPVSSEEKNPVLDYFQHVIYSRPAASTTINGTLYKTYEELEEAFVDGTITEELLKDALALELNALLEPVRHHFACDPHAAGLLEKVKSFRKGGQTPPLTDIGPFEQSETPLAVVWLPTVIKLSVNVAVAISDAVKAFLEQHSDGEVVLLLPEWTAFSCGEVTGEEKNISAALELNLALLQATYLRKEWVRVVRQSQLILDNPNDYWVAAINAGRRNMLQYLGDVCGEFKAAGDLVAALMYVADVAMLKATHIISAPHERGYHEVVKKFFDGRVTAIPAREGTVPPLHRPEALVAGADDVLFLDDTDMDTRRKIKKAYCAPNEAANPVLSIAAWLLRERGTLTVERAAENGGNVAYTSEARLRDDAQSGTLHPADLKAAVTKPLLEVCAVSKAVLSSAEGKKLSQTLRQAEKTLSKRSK
In words: Trypanosoma cruzi tyrosyl tRNA synthetase (TcYRS) _High Tyrosine SOP. Note: in the data most compounds retested in dose-response had high values. In kind it is functional. The following applies: 30 µM.

Test [8] deals with T4, Tyrosyl-tRNA synthetase, putative (Trypanosoma cruzi (strain CL Brener)). In words: Trypanosoma cruzi tyrosyl tRNA synthetase (TcYRS) SOP. To be noted: 30 µM. In kind it is functional.
Test [9] has as its target Chromo domain-containing protein 1 (Saccharomyces cerevisiae (strain ATCC 204508 / S288c) (Baker's yeast)) (UniProt P32657). In words: ScCHD-1 Enzyme Inhibition Assay. Note: in the data most compounds retested in dose-response had high values. The following applies: 30 µM. It counts as functional.

Protein translocase subunit SecA (Escherichia coli (strain K12)), sequence (P10408 whole entry): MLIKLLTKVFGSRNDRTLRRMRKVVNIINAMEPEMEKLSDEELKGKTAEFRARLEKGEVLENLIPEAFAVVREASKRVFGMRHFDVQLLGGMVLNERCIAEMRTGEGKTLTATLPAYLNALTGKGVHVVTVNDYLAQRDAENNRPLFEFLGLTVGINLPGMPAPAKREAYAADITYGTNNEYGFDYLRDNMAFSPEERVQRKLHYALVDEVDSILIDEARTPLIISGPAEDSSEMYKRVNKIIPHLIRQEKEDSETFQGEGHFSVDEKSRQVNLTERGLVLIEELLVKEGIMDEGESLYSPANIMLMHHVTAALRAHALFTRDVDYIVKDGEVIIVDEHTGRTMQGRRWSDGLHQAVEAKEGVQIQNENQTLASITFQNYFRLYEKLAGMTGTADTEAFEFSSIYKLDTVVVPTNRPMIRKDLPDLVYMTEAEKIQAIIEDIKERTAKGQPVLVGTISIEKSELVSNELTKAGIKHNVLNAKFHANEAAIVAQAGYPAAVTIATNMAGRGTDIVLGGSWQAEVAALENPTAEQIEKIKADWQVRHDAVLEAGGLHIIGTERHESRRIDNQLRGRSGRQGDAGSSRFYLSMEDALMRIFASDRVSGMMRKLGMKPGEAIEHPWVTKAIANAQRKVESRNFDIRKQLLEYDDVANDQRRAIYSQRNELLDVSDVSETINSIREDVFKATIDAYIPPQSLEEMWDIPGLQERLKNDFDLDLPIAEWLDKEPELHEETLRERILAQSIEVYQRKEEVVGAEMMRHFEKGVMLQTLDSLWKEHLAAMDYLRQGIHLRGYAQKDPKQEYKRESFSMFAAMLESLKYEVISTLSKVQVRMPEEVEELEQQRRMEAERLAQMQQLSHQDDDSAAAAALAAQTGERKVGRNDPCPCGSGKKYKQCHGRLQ
Chromo domain-containing protein 1 (Saccharomyces cerevisiae (strain ATCC 204508 / S288c) (Baker's yeast)), sequence (P32657 whole entry, the tested form may be a part): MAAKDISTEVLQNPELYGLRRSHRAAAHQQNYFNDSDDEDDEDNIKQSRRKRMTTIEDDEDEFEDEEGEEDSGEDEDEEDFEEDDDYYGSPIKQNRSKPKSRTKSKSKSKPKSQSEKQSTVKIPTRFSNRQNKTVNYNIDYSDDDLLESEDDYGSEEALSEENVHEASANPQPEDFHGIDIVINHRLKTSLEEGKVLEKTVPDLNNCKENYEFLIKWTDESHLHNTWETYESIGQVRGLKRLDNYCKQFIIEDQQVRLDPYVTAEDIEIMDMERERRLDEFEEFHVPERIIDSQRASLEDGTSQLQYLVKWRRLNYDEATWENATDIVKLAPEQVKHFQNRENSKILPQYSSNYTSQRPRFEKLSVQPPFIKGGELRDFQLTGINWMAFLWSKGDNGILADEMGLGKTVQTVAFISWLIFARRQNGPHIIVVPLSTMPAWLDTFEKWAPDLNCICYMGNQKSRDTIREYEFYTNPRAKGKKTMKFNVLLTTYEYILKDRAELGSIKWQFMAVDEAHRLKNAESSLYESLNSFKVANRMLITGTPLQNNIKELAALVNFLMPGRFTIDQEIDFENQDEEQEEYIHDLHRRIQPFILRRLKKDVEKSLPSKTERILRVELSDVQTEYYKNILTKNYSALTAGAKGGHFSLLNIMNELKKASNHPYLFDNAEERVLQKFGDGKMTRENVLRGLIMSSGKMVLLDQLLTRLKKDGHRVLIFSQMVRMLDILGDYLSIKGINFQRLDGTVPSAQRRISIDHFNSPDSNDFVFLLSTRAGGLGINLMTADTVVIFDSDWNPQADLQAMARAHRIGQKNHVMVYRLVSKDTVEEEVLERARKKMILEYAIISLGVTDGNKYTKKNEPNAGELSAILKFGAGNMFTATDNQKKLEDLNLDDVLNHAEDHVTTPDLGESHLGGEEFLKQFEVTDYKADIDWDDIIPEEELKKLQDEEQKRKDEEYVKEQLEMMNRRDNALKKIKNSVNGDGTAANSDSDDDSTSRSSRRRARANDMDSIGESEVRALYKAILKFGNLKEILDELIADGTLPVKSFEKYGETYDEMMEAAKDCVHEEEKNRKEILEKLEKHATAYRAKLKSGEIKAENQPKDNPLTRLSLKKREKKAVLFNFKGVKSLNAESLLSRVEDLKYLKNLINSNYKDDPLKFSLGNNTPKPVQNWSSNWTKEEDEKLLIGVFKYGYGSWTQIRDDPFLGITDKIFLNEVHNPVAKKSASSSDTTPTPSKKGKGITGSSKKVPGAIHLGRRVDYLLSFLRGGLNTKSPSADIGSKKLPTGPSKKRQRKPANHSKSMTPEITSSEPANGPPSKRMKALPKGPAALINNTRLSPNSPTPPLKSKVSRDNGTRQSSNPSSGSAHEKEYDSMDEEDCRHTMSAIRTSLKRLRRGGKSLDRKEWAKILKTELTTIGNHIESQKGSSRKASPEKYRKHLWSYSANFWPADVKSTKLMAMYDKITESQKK
Sialic acid-binding Ig-like lectin 9 (Homo sapiens), sequence (Q9Y336 whole entry): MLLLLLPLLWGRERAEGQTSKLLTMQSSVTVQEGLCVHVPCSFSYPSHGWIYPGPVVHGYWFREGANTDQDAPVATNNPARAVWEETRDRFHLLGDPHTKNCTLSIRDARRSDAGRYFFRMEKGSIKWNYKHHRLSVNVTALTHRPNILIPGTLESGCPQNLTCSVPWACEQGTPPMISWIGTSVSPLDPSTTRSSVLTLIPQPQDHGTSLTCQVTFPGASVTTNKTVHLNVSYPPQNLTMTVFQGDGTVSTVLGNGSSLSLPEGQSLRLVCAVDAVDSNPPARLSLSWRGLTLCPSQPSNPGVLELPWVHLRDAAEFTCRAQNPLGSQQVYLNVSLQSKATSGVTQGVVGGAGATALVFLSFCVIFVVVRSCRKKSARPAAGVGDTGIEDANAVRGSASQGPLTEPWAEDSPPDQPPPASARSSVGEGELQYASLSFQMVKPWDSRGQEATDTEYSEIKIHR

As to `Cc1nc(CN2CCCN(C(=O)C3(C#N)CCCCC3)CC2)cs1`, the Percent Effect is -5.19% in test [1]; 5.06% in test [2]; -4.31% in test [3]; 9.63% in [4]; -1.79% in the test on Trypanosoma cruzi; 0% in test [5]. Besides, the Percent Effect in test [6] was 7.12%; in the test filed under Homo sapiens, 13.8%; in test [7], 6.4%; in [8] it was 13.9%; in test [9] it was -3.28%.

As to `CCN(CC1CCOC1)C(=O)c1cccnc1N1CCOCC1` (stereo unspecified), the Percent Effect in test [1] was -2.22%; in test [2], 5.26%; in test [3] it was -1.45%; in test [4], 12.7%; in the test on Trypanosoma cruzi, 6.07%; in [5] it was -1.8%. The Percent Effect in [6] was -1.95%; in the test listed under Homo sapiens, -1.93%; in test [7], 4.43%; in test [8] it was 6.17%; in test [9], 2.96%.

On to `CC(OCC(F)(F)F)C(=O)Nc1ccc(-n2cncn2)nc1` (stereo unspecified), for which the Percent Effect in test [1] was -3%; in test [2] it was 2.6%; in [3] it was 24.5%; in [4], -9.5%; in the test with Trypanosoma cruzi it was -1.27%; in test [5], 1.05%. The Percent Effect in [6] is 8.49%; in the test listed under Homo sapiens, 22.3%; in test [7], 5.71%; in test [8], 9.41%; in test [9] it was -17.1%.

Regarding `O=C1CC(c2ccc(F)c(F)c2)c2snc(C(=O)O)c2N1` (stereo unspecified), the Percent Effect in test [1] is -0.493%; in [2], -6.67%; in test [3], 4.23%; in [4] it was 3.7%; in the test with Trypanosoma cruzi, -2.36%; in [5] it was 0.176%. In addition, the Percent Effect is 2.77% in test [6]; -4.84% in the test listed under Homo sapiens; 2.12% in [7]; -5.13% in [8]; -4.62% in test [9].

Regarding `CCN1CCn2c(C)cnc2C12CCN(C(=O)c1ccc(Cl)cc1)CC2`, the Percent Effect in [1] is -4.5%; in test [2] it was 10.7%; in test [3], 9.36%; in test [4], -7.09%; in the test on Trypanosoma cruzi, -6.95%; in [5], -59%. Further, the Percent Effect in test [6] is 11.1%; in the test filed under Homo sapiens, 4.01%; in test [7] it was 2.08%; in [8], 10%; in [9], -6.26%.

For the molecule `c1cncc(COCC2CN(Cc3ccco3)Cc3ccnn3C2)c1` (stereo unspecified), the Percent Effect in [1] was -3%; in [2], 13.5%; in test [3], -6.55%; in test [4], 4.29%; in the test with Trypanosoma cruzi, -0.0978%; in test [5], 6.2%. Besides, the Percent Effect in [6] was 5.06%; in the test filed under Homo sapiens it was 9.51%; in test [7], 7.53%; in test [8] it was 13.6%; in [9] it was -2.33%.

As to `N#Cc1ccnc(N2CCN(Cc3cccc(F)c3)CC2)c1`, the Percent Effect in test [1] is -3.54%; in test [2], 18.9%; in [3] it was -3.8%; in test [4], 19.9%; in the test with Trypanosoma cruzi, 4.2%; in [5], 3.23%. Further, the Percent Effect in test [6] was 9.01%; in the test listed under Homo sapiens, 4.37%; in [7] it was 4.3%; in test [8] it was 16.1%; in test [9], -8.71%.

As to `CN(Cc1ccc(F)cc1)CC1(O)CCCN(CC(C)(C)C)C1=O` (stereo unspecified), the Percent Effect in test [1] is -5.95%; in test [2], -1.39%; in test [3], -3.53%; in test [4] it was -2.57%; with Trypanosoma cruzi, 3.79%; in [5], 3.09%. In addition, the Percent Effect is -3.16% in [6]; 1.55% in the test filed under Homo sapiens; -7.37% in [7]; -2.56% in test [8]; 0.558% in test [9].

With `Cc1nc(C)c2c(n1)CCN(C(=O)CC1CC1)CC2`, the Percent Effect is 3.82% in test [1]; 10.8% in [2]; 4.71% in test [3]; -10.8% in test [4]; -5.57% in the test with Trypanosoma cruzi; 2.87% in [5]. In addition, the Percent Effect is 21.2% in [6]; 10.2% in the test listed under Homo sapiens; 3.24% in test [7]; 12.8% in test [8]; -3.91% in test [9].

As to `CC(C)c1nccn1C1CCCN(C(=O)c2cnn(C)c2C2CC2)C1` (stereo unspecified), the Percent Effect in test [1] was -1.82%; in [2], 13.2%; in test [3] it was -2.81%; in test [4], -2.13%; in the test with Trypanosoma cruzi, 2.71%; in test [5] it was -5.75%. Moreover, the Percent Effect was 6.34% in test [6]; -7.13% in the test filed under Homo sapiens; 13.3% in test [7]; 25.9% in [8]; -8.69% in test [9].

`NCCn1nc(C2CCN(C(=O)CC3CCCCC3)C2)c2nccnc21` (stereo unspecified): the Percent Effect in test [1] is -2.44%; in test [2], -10.7%; in [3] it was 3.88%; in test [4], 8.44%; in the test on Trypanosoma cruzi, 1.57%; in test [5], -3.5%. Further, the Percent Effect in [6] was -10.5%; in the test listed under Homo sapiens, 11.9%; in test [7], -8.51%; in test [8], 8.97%; in [9], -1.74%.
